Assay results from PubChem BioAssay (NCI).
Compounds without any hit were thinned out: in the full panel of roughly 83,000, 20% have a hit.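 Each cell line was grown in a 96-well plate and treated with one concentration of compound for 48 hours. Values below 10 were considered active.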 Activity calls are given as the source filed them.

Tests used:
Assay in all cases: NCI-60 one-dose screen, 48 h (100 = growth as untreated, 0 = no growth, -100 = all killed)
Details in all cases: 10 µM unless noted
T-47D breast = test system: T-47D breast
BT-549 breast = test system: BT-549 breast
MDA-MB-435 melanoma = test system: MDA-MB-435 melanoma
SW-620 colon = test system: SW-620 colon
MCF7 breast = test system: MCF7 breast
HCT-116 colon = test system: HCT-116 colon
HCC-2998 colon = test system: HCC-2998 colon
KM12 colon = test system: KM12 colon

Measured: growth

Cc1cc(N2CCCCC2)nc(N(CCCNc2ccnc3cc(Cl)ccc23)Cc2ccco2)n1
active: MDA-MB-435 melanoma -9.54% | SW-620 colon 9.49% | HCT-116 colon 0.453%
inactive: T-47D breast 26.9% | BT-549 breast 27.3% | MCF7 breast 11.7% | HCC-2998 colon 54.7% | KM12 colon 28.9%

O=C1CCN2C(=O)Nc3ccccc3C2C1 (stereo not drawn)
inactive: T-47D breast 100% | BT-549 breast 109% | MDA-MB-435 melanoma 97.5% | SW-620 colon 99.8% | MCF7 breast 95.3% | HCT-116 colon 98.6% | HCC-2998 colon 100% | KM12 colon 106%

COc1ccc(-c2cc(-c3c(C)oc4cc5occc5c(OC)c4c3=O)nc(N)c2C#N)cc1OC
inactive: T-47D breast 41.2% | BT-549 breast 70.8% | MDA-MB-435 melanoma 17.6% | SW-620 colon 57.5% | MCF7 breast 24.8% | HCT-116 colon 53.7% | HCC-2998 colon 98% | KM12 colon 59.6%

COc1ccc2nc(-c3c(-c4ccccc4)nc4ncccn34)[nH]c2c1
inactive: T-47D breast 82.1% | BT-549 breast 110% | MDA-MB-435 melanoma 104% | SW-620 colon 108% | MCF7 breast 96.6% | HCT-116 colon 97.1% | HCC-2998 colon 101% | KM12 colon 111%

COC(=O)[C@]12CC[C@@H](C)[C@H](C)[C@@H]1C1=CC[C@@H]3[C@@]4(C)C[C@@H](OC(C)=O)[C@H](O)[C@@](C)(CO)[C@@H]4[C@H](O)C[C@@]3(C)[C@]1(C)CC2
active: T-47D breast -66.9% | BT-549 breast -81.5% | MDA-MB-435 melanoma -96.4% | SW-620 colon -67.8% | MCF7 breast -73.5% | HCT-116 colon -65.4% | HCC-2998 colon -87.8% | KM12 colon -84.2%

C/C(Cc1ccc(Cl)cc1)=C(/c1ccc(Cl)cc1)c1ccc(OCCN2CCCC2)cc1
inactive: T-47D breast 66.3% | BT-549 breast 99.2% | MDA-MB-435 melanoma 82% | SW-620 colon 58.6% | MCF7 breast 31% | HCT-116 colon 30.7% | HCC-2998 colon 68.7% | KM12 colon 53.8%

CC(=O)Oc1ccccc1C(=O)/C=C/c1cccc([N+](=O)[O-])c1
inactive: T-47D breast 74.2% | BT-549 breast 104% | MDA-MB-435 melanoma 55.7% | SW-620 colon 43% | MCF7 breast 39.9% | HCT-116 colon 10.8% | HCC-2998 colon 101% | KM12 colon 34.7%

COc1cc2[nH]c(C(=O)c3cc(OC)c(OC)c(OC)c3)c(N)c2cc1C#CC1CC1
active: MDA-MB-435 melanoma 2.06%
inactive: T-47D breast 32.8% | BT-549 breast 53.4% | SW-620 colon 22.5% | MCF7 breast 17.6% | HCT-116 colon 19.1% | HCC-2998 colon 66.1% | KM12 colon 18%

Cc1cc(N2CCN(C)CC2)nc(N(CCNc2ccnc3cc(Cl)ccc23)Cc2ccco2)n1
active: MDA-MB-435 melanoma -39.8%
inactive: T-47D breast 40.4% | BT-549 breast 31.1% | SW-620 colon 38.2% | MCF7 breast 17.1% | HCT-116 colon 17.1% | HCC-2998 colon 92.7% | KM12 colon 34.2%

Nc1nc(Br)nc2c1ncn2C1CC(O)C(CO)O1 (stereo not drawn)
inactive: T-47D breast 70.1% | BT-549 breast 50.1% | MDA-MB-435 melanoma 56.5% | SW-620 colon 60.1% | MCF7 breast 28.4% | HCT-116 colon 37.9% | HCC-2998 colon 58.9% | KM12 colon 78.6%

Cc1ccc(Cc2cnc(NC(=O)/C=C/c3cccc(C)c3)s2)cc1
inactive: T-47D breast 39.8% | SW-620 colon 17% | MCF7 breast 14.6% | HCC-2998 colon 12.4% | KM12 colon 16.1%
active: BT-549 breast -5.4% | MDA-MB-435 melanoma -44.7% | HCT-116 colon 2.53%

Oc1cccc2ccc(N/N=C/c3cc(CN4CCCCC4)c(O)c4ncccc34)nc12
active: HCT-116 colon 1.57% | HCC-2998 colon 5.61% | KM12 colon 9.18%
inactive: T-47D breast 25.3% | BT-549 breast 11.1% | MDA-MB-435 melanoma 20.2% | SW-620 colon 16% | MCF7 breast 10.3%

O=c1[nH]c(=S)[nH]c2nc[nH]c12
inactive: T-47D breast 105% | BT-549 breast 109% | MDA-MB-435 melanoma 110% | SW-620 colon 99.2% | MCF7 breast 97.4% | HCT-116 colon 93.9% | HCC-2998 colon 99.7% | KM12 colon 106%

Cc1cc2nc3c4cc([N+](=O)[O-])cc([N+](=O)[O-])c4n(CCN(C)C)c3nc2cc1C
inactive: T-47D breast 73.6% | BT-549 breast 90.7% | MDA-MB-435 melanoma 92.1% | SW-620 colon 45.6% | MCF7 breast 63.2% | HCT-116 colon 45.3% | HCC-2998 colon 88.2% | KM12 colon 77.1%

CCCCn1c(-c2ccc(O)cc2)cn2c3c(=O)[nH]c(=O)n(C)c3nc12
inactive: T-47D breast 64.6% | BT-549 breast 76.5% | SW-620 colon 36.6% | MCF7 breast 41.7% | HCT-116 colon 45.4% | HCC-2998 colon 72.3% | KM12 colon 59.9%
active: MDA-MB-435 melanoma -13.1%

Cc1csc(Nc2nc(-c3cccc(Br)c3)nc(C(Cl)(Cl)Cl)n2)n1
inactive: T-47D breast 13.9% | BT-549 breast 85.4% | MDA-MB-435 melanoma 65.3% | SW-620 colon 52.6% | MCF7 breast 28.9% | HCT-116 colon 47.7% | HCC-2998 colon 16.1% | KM12 colon 27.7%

CC1(c2ccccc2)OC1C(=O)O (stereo not drawn)
inactive: T-47D breast 117% | BT-549 breast 94.9% | MDA-MB-435 melanoma 98.7% | SW-620 colon 102% | MCF7 breast 105% | HCT-116 colon 101% | HCC-2998 colon 96.5% | KM12 colon 105%

COc1ccc(C2C(C#N)=C(N)Oc3c2sc2c(F)cccc32)cc1 (stereo not drawn)
active: MDA-MB-435 melanoma -23.9% | HCT-116 colon 8.94%
inactive: T-47D breast 23.8% | BT-549 breast 37% | SW-620 colon 25.1% | MCF7 breast 15.4% | HCC-2998 colon 85.2% | KM12 colon 35.5%

NC1=NN(c2ccccc2)C(=O)/C1=C/c1ccc(Cl)cc1
inactive: T-47D breast 74.1% | BT-549 breast 104% | MDA-MB-435 melanoma 105% | SW-620 colon 101% | MCF7 breast 96.6% | HCT-116 colon 100% | HCC-2998 colon 109% | KM12 colon 103%

NNC(=O)c1nc2ccccc2[nH]1
inactive: T-47D breast 89.8% | BT-549 breast 95.4% | MDA-MB-435 melanoma 109% | SW-620 colon 105% | MCF7 breast 104% | HCT-116 colon 91.3% | HCC-2998 colon 104% | KM12 colon 102%

CCN1CCN(C(=O)[C@@]2(C)CC[C@]3(C)CC[C@]4(C)C(=CC(=O)[C@@H]5[C@@]6(C)CC[C@H](OCCC#N)C(C)(C)[C@@H]6CC[C@]54C)[C@@H]3C2)CC1
inactive: T-47D breast 66% | BT-549 breast 79% | MDA-MB-435 melanoma 81.5% | SW-620 colon 97.9% | MCF7 breast 78.2% | HCT-116 colon 80.6% | HCC-2998 colon 101% | KM12 colon 98.5%

CC(=O)NC1=C(C#N)C(c2ccccc2Cl)c2c(ccc3ccccc23)O1 (stereo not drawn)
inactive: T-47D breast 62.5% | BT-549 breast 50% | SW-620 colon 43% | MCF7 breast 42.1% | HCT-116 colon 47.5% | HCC-2998 colon 85.4% | KM12 colon 51.2%
active: MDA-MB-435 melanoma -11.2%

Cc1cc(Cl)nc(N(CCNc2ccnc3cc(Cl)ccc23)Cc2ccco2)n1
inactive: BT-549 breast 54.7% | MDA-MB-435 melanoma 41.9% | SW-620 colon 28% | MCF7 breast 22.7% | HCT-116 colon 13.6% | HCC-2998 colon 91.1% | KM12 colon 59.5%
active: T-47D breast -14.7%

O=C(N/N=C/c1ccccc1SSc1ccccc1/C=N/NC(=O)c1ccccc1)c1ccccc1
inactive: T-47D breast 43.6% | BT-549 breast 30.1% | MDA-MB-435 melanoma 46.1% | SW-620 colon 41.6% | MCF7 breast 10.1% | HCT-116 colon 24.6% | HCC-2998 colon 55.6% | KM12 colon 36.4%

Nc1c(C(=O)Nc2c(Cl)cccc2Cl)sc2nc3c(cc12)CCCC3
inactive: T-47D breast 69% | BT-549 breast 90.1% | SW-620 colon 51% | MCF7 breast 43.7% | HCT-116 colon 47.8% | HCC-2998 colon 92.5% | KM12 colon 68.6%
active: MDA-MB-435 melanoma 5.24%

O=C1CNCCN1
inactive: T-47D breast 110% | BT-549 breast 100% | MDA-MB-435 melanoma 107% | SW-620 colon 104% | MCF7 breast 89.3% | HCT-116 colon 101% | HCC-2998 colon 111% | KM12 colon 110%

O=C(/C=C/c1cccc2ccccc12)Nc1ncc(Cc2ccccc2)s1
inactive: T-47D breast 16% | BT-549 breast 24.8% | SW-620 colon 13.7% | MCF7 breast 10.8% | HCC-2998 colon 54.3% | KM12 colon 15.8%
active: MDA-MB-435 melanoma -64.7% | HCT-116 colon 8.93%

COc1ccc(-n2c(/C=C/c3ccc(O)c(OC)c3)cc(/C=C/c3ccc(O)c(OC)c3)nc2=O)cc1
inactive: T-47D breast 51.8% | BT-549 breast 30.9% | MDA-MB-435 melanoma 29.6% | SW-620 colon 29.8% | MCF7 breast 19.7% | HCT-116 colon 21.1% | HCC-2998 colon 94.9% | KM12 colon 42%

Nc1ccc(Cl)cn1
inactive: T-47D breast 86.7% | BT-549 breast 104% | MDA-MB-435 melanoma 106% | SW-620 colon 102% | MCF7 breast 94.7% | HCT-116 colon 95.4% | HCC-2998 colon 113% | KM12 colon 100%

COc1ccc(-c2nc3c(c(C)nn3-c3ccc(F)cc3)c(=O)[nH]2)cc1
inactive: T-47D breast 20.2% | BT-549 breast 76.3% | MDA-MB-435 melanoma 74.7% | SW-620 colon 74.6% | MCF7 breast 73.7% | HCT-116 colon 48.5% | HCC-2998 colon 98.4% | KM12 colon 84.4%

c1ccc(CN2C(c3ccccc3)=Nc3ccccc3C2c2c[nH]c3ccccc23)cc1 (stereo not drawn)
inactive: T-47D breast 27.8% | BT-549 breast 96.3% | MDA-MB-435 melanoma 39.2% | SW-620 colon 27.1% | MCF7 breast 23.5% | HCT-116 colon 14.3% | HCC-2998 colon 41.8% | KM12 colon 56.8%
